Screening data from PubChem BioAssay.
FMDV antiviral – High Throughput Screening for Foot and Mouth Disease Virus Antivirals | AID 1159524, 2015 | Potency, µM (titrated, usually from 57.9 µM), actives largely listed as inhibitors | 410,000 tested, 1.2% active | FMDV antiviral cell-based qHTS; calls by dose curve; tested in HEK293T cells; note: read-out not given here; nearly all actives have a fitted effect of over 45% in size
MARV entry inh – qHTS for inhibitors of binding or entry into cells for Marburg Virus | Marburg virus pseudotyped entry inhibition, cell reporter | Potency, µM (series often up to 37.8 µM), most hits filed as inhibitors | 300,000 tested, 1.8% active; calls by dose curve; tested in HEK293 cells
VACV Venus inh – qHTS for Stage-Specific Inhibitors of Vaccinia Orthopoxvirus: Venus Reporter Primary qHTS; 330,000 tested, 0.46% active; Vaccinia virus Venus reporter expression, fluorescence; Potency, µM (highest dose often 36.5 µM), actives largely listed as inhibitors; AID 720580, 2013; calls by dose curve; tested in A549 cells; note: nearly all actives have a fitted effect of over 30% in size
Vaccinia mCherry – qHTS for Stage-Specific Inhibitors of Vaccinia Orthopoxvirus: mCherry Reporter Primary qHTS | 310,000 tested, 0.63% active | Vaccinia virus mCherry reporter infection, fluorescence | Potency, µM (top dose mostly 36.5 µM), most hits filed as inhibitors; calls by dose curve; tested in A549 cells; note: nearly all actives have a fitted effect of over 35% in size
Lassa entry inh – qHTS for Inhibitors of binding or entry into cells for Lassa Virus; 300,000 tested, 1.2% active; Lassa virus pseudotype entry inhibition, cell reporter; Potency, µM (highest dose often 37.9 µM), actives largely listed as inhibitors; AID 540256, 2011; calls by dose curve; tested in HEK293 cells; note: nearly all actives have a fitted effect of over 50% in size
Numbers stand for hits; . = inactive; ? = inconclusive; / = not tested or not shown. Rows were chosen to be rich in hits. Some 3.2% of all compounds tested hit in one or more screens of this group.

SMILES | FMDV antiviral | MARV entry inh | VACV Venus inh | Vaccinia mCherry | Lassa entry inh
Cc1cccc(NC(=O)CSc2n[nH]c(-c3ccncc3)n2)c1C | . | . | . | . | .
COC(=O)c1c(C(=O)OC)c2c3ccccc3cc(C3CC3)n2c1C(=O)OC | / | . | / | / | /
CC(C)CC(C(=O)NCC1CCCO1)N(C(=O)Cn1nnc(-c2ccc(F)cc2)n1)c1cccc(C(F)(F)F)c1 (stereo not given) | . | ? | / | / | .
Cc1ccc(C2CC(=O)N(Cc3ccc(F)cc3)c3c2c(C)nn3-c2nc(C)cc(C)n2)cc1 (stereo not given) | . | . | . | . | .
COc1ccc(C2=NC3(CCCCCC3)N(CC(=O)Nc3ccc(C)c(C)c3)C2=O)cc1 | . | ? | . | . | ?
CC(C)CNc1ncnc2c1ncn2[C@H]1CN(Cc2ccco2)C[C@@H](CO)O1 | . | / | . | . | /
CCn1c2ccccc2c2cc(/C=N/NC(=O)c3ccccc3)ccc21 | . | 12µM | / | / | ?
O=C(CSc1ccc(-c2ccccn2)nn1)NCc1ccc(Cl)cc1 | . | . | . | ? | .
CN(C)CCC(C(=O)c1ccccc1)c1ccccn1 (stereo not given) | . | ? | . | . | ?
CCCNC(=O)c1cn(CC)c2cc(N3CCN(C(=O)c4ccco4)CC3)c(F)cc2c1=O | . | / | / | / | /
COc1ccc(CCNC(=O)c2cc3c(=O)n4ccccc4nc3n(CCN3CCOCC3)c2=N)cc1 | . | 2.8µM | . | . | ?
CC(C)Oc1cccc(C(=O)C2CCCN(C(=O)c3cc(C(F)(F)F)[nH]n3)C2)c1 (stereo not given) | . | . | . | . | 12.6µM
C/C=C(/C(=C/C)c1ccc(O)cc1)c1ccc(O)cc1 | ? | . | . | . | 25.9µM
Cc1csc(C(C)N(C)C(=O)c2cnn(-c3nccc(-c4cc(C)sc4C)n3)c2C)n1 (stereo not given) | . | / | . | . | /
Cc1ccc(NC(=O)C2c3ccccc3Oc3ccccc32)c(C)c1 | . | . | . | . | .
COc1ccccc1-c1nc(-c2ccccn2)no1 | . | / | . | . | /
Cc1cc(C(=O)NC(Cc2c[nH]c3ccccc23)C(=O)O)c(C)o1 (stereo not given) | . | . | . | . | .
COc1cc(=O)n2c(c1C(=O)NCc1ccco1)CCN(Cc1cccc(C(F)(F)F)c1)CC2 | . | / | . | . | /
COc1ccc(C2C(C#N)=C(N)Oc3c2ccc2cccnc32)cc1OC (stereo not given) | . | ? | ? | 8.9µM | ?
COc1ccc(NC(=O)C(CC(C)C)NS(=O)(=O)c2ccc3c(c2)oc(=O)n3C)cc1Cl (stereo not given) | . | . | . | . | ?
CCCCC[n+]1ccn(C2=C([O-])c3ccccc3C(=O)/C2=N\S(=O)(=O)c2ccccc2)c1 | ? | 22µM | ? | ? | ?
COc1cccc(NC(=O)CN(C)C(=O)CSc2nc(C)cc(C)n2)c1 | . | / | / | / | /
CCOC(=O)C1NC2CCC(OCC)CC2C1CCCN1C(=O)C2=C(CCCC2)C1=O (stereo not given) | / | . | / | / | /
O=C(Nc1nc2ccc(F)cc2s1)c1ccc([N+](=O)[O-])o1 | . | / | 10µM | ? | /
O=C(NN=C1C[C@@H](O)[C@H](O)[C@H]2[C@@H]3C(=O)N(Cc4ccc5c(c4)OCO5)C(=O)[C@@H]3CC[C@H]12)OCc1ccccc1 | / | . | / | / | ?
SMILES | FMDV antiviral | MARV entry inh | VACV Venus inh | Vaccinia mCherry | Lassa entry inh
CC(C)CNC(=O)C1(C)CCCCCN1Cc1ccccc1-c1ccccc1 (stereo not given) | ? | / | . | . | /
CCc1ccc(-c2[nH]c3c(c2-c2sc(C)c(C(=O)OC)c2O)c(=O)n(C)c(=O)n3C)cc1 | . | . | . | . | .
Ic1ccc(Nc2nc(NCCN3CCOCC3)nc(N3CCCC3)n2)cc1 | / | / | . | . | /
CC(C)c1ccc(CNCc2ccccc2)cc1 | / | 18µM | . | . | .
CCn1c(=O)c([N+](=O)[O-])c(NCCc2ccc(OC)c(OC)c2)c2ccccc21 | 22.4µM | ? | . | . | ?
CCOc1ccc(C(=O)O/N=C(\N)c2ccccn2)cc1 | 10µM | / | / | / | /
O=C(O)/C=C/c1ccc([N+](=O)[O-])o1 | . | ? | . | . | .
COC(CNC(=O)C(=O)Nc1ccc2c(c1)N(S(=O)(=O)c1cccs1)CCC2)OC | . | . | ? | . | .
COc1ccc(-n2c(-c3ccc(Br)cc3)c[n+]3c2SC(C)C3)cc1 (stereo not given) | ? | ? | . | . | ?
Cc1ccc(-c2nn(-c3ccccc3)cc2/C=N/NC(=O)c2ccc(Br)o2)cc1 | 28µM | ? | . | / | .
CCc1ccc(OCC2NCCc3cc(OC)c(OC)cc32)cc1 (stereo not given) | . | / | / | / | /
COCCOCCOCCC(=O)N[C@@H]1C[C@@H]2CC[C@@]1(C)C2(C)C | / | . | / | / | /
O=C(COc1ccccc1C(=O)Nc1ccccc1)Nc1ccc(-c2ccccc2)cc1 | / | / | . | . | /
CCCCN1C[C@H](COC(=O)CCC)Oc2cccc(F)c2S1(=O)=O | . | ? | . | . | /
CCn1c(-c2nonc2N)nc2c(C#CC(C)(C)O)nc(OC(CN)c3ccccc3)cc21 (stereo not given) | / | / | / | / | 8.9µM
CCOC(=O)C(=Cc1cn(C)c2ccc(S(=O)(=O)N(C)C)cc12)C(=O)OCC | 32µM | . | . | . | .
COc1ccc(-c2nc(Cc3ccc(Cl)cc3)no2)cc1OC | . | . | . | / | 4µM
COc1cc(OC)c(CN2CCOc3ccc(CN4CCC(O)CC4)cc3C2)c(OC)c1 | . | / | . | . | /
NC(=S)NN=C1c2cc(Cl)ccc2-c2c1cc(Cl)cc2[N+](=O)[O-] | 20µM | . | . | . | .
CC(=O)O[C@@H]1C[C@H]2C(C)(C)C(=O)C=C[C@]2(C)[C@H]2CC[C@@]3(C)[C@H](c4ccoc4)OC(=O)[C@H]4O[C@]43[C@@]21C | 15.8µM | ? | ? | 7.94µM | 18.4µM
CCN1CCN(c2ncc3c(n2)CC(c2ccc(OC)c(OC)c2)CC3=O)CC1 (stereo not given) | 20µM | ? | / | / | ?
Cc1ccc(NC(=O)c2ccc(F)cc2)cc1S(=O)(=O)N1CCCCCC1 | ? | 7.9µM | . | . | ?
Cc1cc(C)c(S(=O)(=O)NCCCn2ccnc2)cc1C | . | 3.5µM | . | . | ?
COc1cc2cc(CN(CCc3cccc(C)c3)C(=S)NCCCN(C)C)c(=O)[nH]c2cc1OC | . | ? | . | . | ?
CNC(=O)Oc1ccc(-c2cn3cc(C)ccc3n2)cc1 | 13µM | 0.65µM | . | . | 0.32µM
SMILES | FMDV antiviral | MARV entry inh | VACV Venus inh | Vaccinia mCherry | Lassa entry inh
NC(=O)c1cn(C2OC(CO)C(O)C2O)c2ncnc(N)c12 (stereo not given) | ? | 0.073µM | 0.32µM | 0.32µM | 0.29µM
CCOc1ccc(-n2c(C)c(C(=O)OC)c3cc(O)ccc32)cc1 | . | . | . | ? | .
CC(C)[C@@H]1Cc2c(C#N)c(N)sc(=S)c2CO1 | / | . | / | / | /
O=C(NNC(=O)c1ccccc1OCc1ccccc1)c1ccccc1O | . | . | ? | 7.1µM | .
O=C(N/N=C/c1ccccc1O)C1CC(=O)N(c2ccc(F)cc2)C1 (stereo not given) | . | ? | ? | 14.1µM | ?
CC(=O)Oc1ccccc1C(=O)NC(C)CCc1ccccc1 (stereo not given) | 25µM | . | . | . | .
